Rows were chosen to be rich in hits. Some 4% of all compounds tested hit in one or more screens of this group.
FAS-TE inh: inhibitors of human fatty acid synthase thioesterase domain; inhibition, % at 15 µM; hit rate 0.67% among 360,000; AID 602261; P49327; recombinant FAS-TE, OMFH fluorogenic substrate, fluorescence endpoint;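 active = compounds whose normalised, plate-corrected inhibition of enzyme fluorescence in the single-dose primary screen is 50% or more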;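 also: 0% = DMSO with enzyme and 100% = substrate without enzyme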
ADAM10 inh: inhibits human ADAM10 | O14672 | recombinant ADAM10, EDANS/DABCYL FRET peptide cleavage, 3 h | inhibition, % at 7 µM | hit rate 0.62% among 370,000 | AID 720582;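 active = inhibition above a per-campaign cutoff equal to the mean of compounds falling between control-based bounds plus 3 SD, cut at about 20% in these data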;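 also: 0% = DMSO wells while the 100% control is not disclosed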
Target sequence (O14672 214-748 limits assumed): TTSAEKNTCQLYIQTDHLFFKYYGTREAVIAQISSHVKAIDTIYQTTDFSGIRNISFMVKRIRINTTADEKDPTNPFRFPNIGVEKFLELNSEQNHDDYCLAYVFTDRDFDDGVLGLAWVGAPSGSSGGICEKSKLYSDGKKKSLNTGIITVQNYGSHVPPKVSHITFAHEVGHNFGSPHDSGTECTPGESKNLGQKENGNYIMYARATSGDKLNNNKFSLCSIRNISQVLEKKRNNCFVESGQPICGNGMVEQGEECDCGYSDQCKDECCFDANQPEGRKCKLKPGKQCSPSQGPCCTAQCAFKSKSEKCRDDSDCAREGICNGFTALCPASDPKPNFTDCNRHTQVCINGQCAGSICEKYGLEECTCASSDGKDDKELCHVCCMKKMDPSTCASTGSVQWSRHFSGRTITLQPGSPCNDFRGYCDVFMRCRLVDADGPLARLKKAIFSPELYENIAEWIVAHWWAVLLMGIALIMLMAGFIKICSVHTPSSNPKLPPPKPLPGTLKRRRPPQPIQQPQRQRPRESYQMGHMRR
ADAM17 inh: ADAM17 inhibition, QFRET primary screen | P78536 | recombinant ADAM17, EDANS/DABCYL FRET peptide cleavage | inhibition, % at 6.95 µM | hit rate 0.83% among 370,000;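 active = inhibition above the mean of compounds lying between control limits plus 3 SD, set per campaign, cut at about 8.5% in these data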;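 also: 0% = DMSO-only wells as the low control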
GRIN3A LBD mod: modulators (binders) of human NR3A ligand-binding domain. AID 1259313. Tm shift relative to glycine control, % at 25 µM. hit rate 2.5% among 340,000. NR3A LBD differential scanning fluorimetry, Tm shift; 0% = protein alone, 100% = glycine-bound protein;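 active = melting temperature shift of at least 10% of the positive control shift, at one fixed dose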
aDG glyco act: alpha-DG glycosylation activation | activation, % at 10 µM | Pro5-aDG cells, alpha-DG glycosylation AlphaScreen (IIH6); 0% Pro5, 100% B10-LARGE cell signal | AID 624168 | hit rate 0.22% among 360,000;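 active = activation of at least 8% versus controls, or a plate z-score of at least 8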;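 also: Pro5 are CHO cells carrying HIG-tagged alpha-DG that lacks glycosylation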
An asterisk follows results filed as active; i = inactive; x = no result shown.

SMILES | FAS-TE inh | ADAM10 inh | ADAM17 inh | GRIN3A LBD mod | aDG glyco act
O=C(COc1ccccc1[N+](=O)[O-])Nc1ccc(NC(=O)c2cc3ccccc3o2)cc1 | 4.1 | 5.0 | -1.0 | 12.2* | -0.1
S=C(c1ccccc1)N1CCCc2ccccc21 | 4.7 | -6.2 | -1.5 | 11.1* | -0.2
N/C(=N\c1nc2ccccc2o1)NC(=O)/C=C/c1ccccc1 | -1.6 | 0.9 | -1.5 | 22.1* | -0.4
O=C(CNc1ccc2ccccc2c1)N/N=C/c1ccc([N+](=O)[O-])o1 | 3.5 | -7.9 | 1.5 | -1.4 | 9.8*
Cc1ccc(C(=O)CN2C(=O)C(=O)N(Cc3ccccc3)C2=O)cc1 | -0.7 | -1.1 | -2.3 | 17.9* | 0.5
CCCNc1c(NS(=O)(=O)c2ccc(NC(=O)CC)cc2)c(=O)oc2ccccc12 | -2.3 | 5.4 | -0.4 | -5.3 | 6.5*
O=C(N/N=C/c1cc2c(cc1Cl)OCO2)c1cccc(Br)c1 | 12.4 | -4.2 | -3.1 | -4.9 | 1.8
Cc1ccccc1OCc1nc(-c2ccc(Br)o2)no1 | 21.3 | -6.0 | 4.1 | 15.5* | -0.1
Cc1ccccc1-c1nc(C(=O)NCC2CCCO2)cc2c1[nH]c1ccccc12 (configuration not stated) | 19.0 | -248.1 | -55.3 | -4.3 | 0.0
Cc1cccc(C(=O)Nc2cccc(OCC(=O)O)c2)c1 | -8.4 | 3.2 | -1.1 | 0.7 | -0.2
CCC(CC)NC(=O)COC(=O)c1ccc2c(c1)C(=O)N(Cc1ccco1)C2=O | 6.8 | -5.7 | -5.0 | 0.8 | -0.1
COC1=CC(=O)C(O)=C(CCCCCCC/C=C/CCCCCCCC2=C(O)C(=O)C=C(OC)C2=O)C1=O | 41.5 | x | x | 25.0* | -0.2
O=C(CCCCCn1nnc2ccccc2c1=O)N[C@H](C(=O)O)c1ccccc1 | -8.5 | -4.6 | -12.0 | -0.9 | 0.3
CC1(C)CC[C@]2(C(=O)O)CC[C@]3(CO)C(=CCC4[C@@]5(C)C[C@H](O)[C@H](O)[C@@](C)(C(=O)O)C5CC[C@]43C)[C@@H]2C1 (some centres not stated) | -5.0 | 0.9 | -1.5 | 14.3* | -0.3
Brc1ccc(OCc2ccccc2)c(CNCc2ccncc2)c1 | 7.4 | 6.2 | -5.5 | 11.2* | 0.1
CN1CCN(CCNC(=O)c2ccc3nc(-c4ccc(F)cc4)c(-c4ccc(F)cc4)nc3c2)CC1 | -0.8 | i | -238.9 | -4.1 | 8.0*
O=C(NCC1CCCO1)C1CCN(C(=O)c2ccc(Br)cc2)CC1 (configuration not stated) | -9.7 | -4.0 | -2.7 | 13.7* | -0.1
OC(COc1ccccc1)CN(Cc1ccccc1)CC(O)COc1ccccc1 (configuration not stated) | 25.6 | 14.3 | 5.1 | -4.5 | 0.2
O=C(Nc1nc(-c2cccs2)cs1)c1ccc(Cl)cc1 | 5.1 | 4.1 | 5.7 | 10.7* | -0.3
CCN(CC)c1ccc(NC(=O)c2ccccc2Br)cc1S(=O)(=O)Nc1ccccc1OC | 27.4 | 15.9 | 3.8 | -10.2 | 0.8
CC(C)C[C@H]1CNC(=S)N1CC1CCCN1C[C@H](CC(C)C)N1C[C@H](Cc2ccc(O)cc2)N(CC2CCCCC2)C1=S (some centres not stated) | -101.9 | 0.1 | -1.5 | 11.9* | 0.0
CCCOc1ccc(-c2csc(NC(=O)CN3C(=O)CCC3=O)n2)cc1 | -5.1 | 4.7 | -1.2 | 35.7* | 0.0
Cc1ccc(NC(=O)C2CCC(=O)N2C(=O)OCc2ccccc2)cc1 (configuration not stated) | -0.3 | 3.3 | -4.0 | 3.6 | 0.0
Cc1ccc(N(CC(=O)Nc2ccc3c(c2)OCCO3)S(=O)(=O)c2c(C)noc2C)cc1 | 5.0 | 13.6 | 4.9 | -6.5 | 0.3
Cc1[nH]c2ccccc2c1/C=N/NC(=O)c1cccc(S(=O)(=O)Nc2ccccc2Cl)c1 | -2.2 | 4.0 | -1.1 | 23.9* | -0.3
SMILES | FAS-TE inh | ADAM10 inh | ADAM17 inh | GRIN3A LBD mod | aDG glyco act
CCSc1cc(N2CCCC2)nc(-c2ccc(C)cc2)n1 | 15.3 | -0.2 | 4.3 | 14.7* | 0.2
COC(=O)Cn1c(=NC(=O)c2ccc(S(=O)(=O)N3CCc4ccccc4C3)cc2)sc2cc(OC)ccc21 | 24.3 | -29.8 | -8.4 | -0.6 | 0.5
COc1ccc(C(N)=S)cc1 | -9.4 | -0.3 | -0.6 | 28.9* | -0.2
COc1ccc(NC(=O)c2ccc3ncsc3c2)cc1 | 1.2 | -4.3 | -1.6 | -10.2 | 0.0
COC(=O)[C@]1(C)N[C@H](CN(C)C(=O)Nc2ccc(OC)cc2)[C@@H]2C(=O)N(C)C(=O)[C@@H]21 | -7.6 | 4.8 | -0.3 | 12.7* | -0.1
COc1ccc(NS(=O)(=O)c2cc(NC(=O)c3ccc(F)cc3)ccc2OC)cc1 | 7.4 | 14.2 | 7.7 | -5.8 | 0.0
O=C(Nc1ccc2c(c1)OCCO2)C1c2ccccc2OCC(=O)N1CC(F)(F)F (configuration not stated) | -1.7 | -12.4 | -7.7 | x | -0.3
COc1cnn(-c2ccc(Br)cc2)c(=O)c1SCc1ccccc1 | 4.2 | -0.8 | 1.4 | 15.4* | 0.3
Cc1c(C(=O)Nc2ccc(-n3cnnn3)cc2)oc2ccccc12 | -4.2 | -4.8 | -1.6 | 26.8* | 0.8
CCOc1cc(C2C(C#N)=C(N)OC(C)=C2C(C)=O)c(Br)c(Br)c1OC(C)C (configuration not stated) | 71.5* | x | x | -2.8 | -0.3
Cn1ncc2c(Nc3ccccc3Br)ncnc21 | -8.1 | -7.7 | -0.3 | 14.0* | -0.3
CCOc1cccc(-c2c(C(=O)N/N=C/c3ccc(Br)cc3)nnn2-c2nonc2N)c1 | 21.0 | -0.3 | -3.3 | 16.9* | 0.4
Oc1[nH]c2ccc(Br)cc2c1N=Nc1ccc(C(F)(F)F)cn1 | 13.4 | -7.8 | -3.1 | 20.8* | 1.2
CN(C)CCNS(=O)(=O)c1ccc(N2CCN(c3ccc(F)cc3)CC2)c([N+](=O)[O-])c1 | -9.1 | 4.3 | 1.2 | -0.5 | 9.1*
O=c1c2[nH]c3ccccc3c2ncn1Cc1ccccn1 | -8.5 | -21.6 | -4.6 | 0.9 | 0.4
Cc1ccc(/C=C2\SC(=S)N(C(Cc3ccccc3)C(=O)O)C2=O)cc1 (configuration not stated) | 13.5 | -1.9 | -0.9 | 24.1* | 0.0
COc1ccc2[nH]cc(CCNC(=O)c3ccc([N+](=O)[O-])cc3)c2c1 | 24.1 | 1.1 | -4.9 | 12.1* | 0.2
Cc1cc(C)nc(NS(=O)(=O)c2ccc(NC(=O)C3(c4ccc([N+](=O)[O-])cc4)CCCC3)cc2)n1 | -1.8 | -0.3 | -0.3 | -2.0 | -0.1
OCC(CO)N[C@H]1C[C@](O)(CO)[C@@H](O)[C@H](O)[C@H]1O | x | 1.6 | 2.7 | x | x
